Measurements: PubChem BioAssay (EPA / NIEHS)
Activity calls are given as the source filed them. The calls were made as follows: active = hit-call score of the fitted dose curve at least 0.9, where 1 is the maximum; inactive = score below 0.9.

Experiments:
[1] = read-out: Matrix Metallopeptidase 1 (MMP1), MMP1 (gene 4312); test: BSK_hDFCGF_MMP1: BioMAP Diversity Plus: hDFCGF Assay for Matrix Metallopeptidase 1 (MMP1) Biomarker Activity (AID 2283064); details: primary human foreskin fibroblasts; actives raise or lower the signal
Summary of the method: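 ELISA read-out of MMP1 from human foreskin fibroblasts (primary skin cells), 24 h post-dose. Gain or loss of signal was fitted bidirectionally versus DMSO negative control; cytotoxicity was checked by SRB in parallel cultures.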

[2] = read-out: Vascular cell adhesion molecule 1 (VCAM1), VCAM1 (gene 7412); test: BSK_hDFCGF_VCAM1: BioMAP Diversity Plus: hDFCGF Assay for Vascular cell adhesion molecule 1 (VCAM1) Biomarker Activity (AID 2283065); details: primary human foreskin fibroblasts; actives raise or lower the signal
Summary of the method: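 Human foreskin fibroblast primary cells dosed with chemical, VCAM-1 measured by ELISA at 24 h. Bidirectional curve fitting relative to DMSO as negative control/baseline.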

[3] = read-out: Plasminogen activator inhibitor-1 (PAI1), SERPINE1 (gene 5054); test: BSK_hDFCGF_PAI1: BioMAP Diversity Plus: hDFCGF Assay for Plasminogen activator inhibitor-1 (PAI1) Biomarker Activity (AID 2283066); details: primary human foreskin fibroblasts; actives raise or lower the signal
Summary of the method: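 PAI-1 levels in human dermal foreskin fibroblasts were quantified by ELISA 24 h after dosing, with gain or loss analysed against DMSO. Overt cytotoxicity was checked by sulforhodamine B total-protein staining in parallel cultures.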

[4] = read-out: Interferon-gamma inducible Protein 10 (IP10), CXCL10 (gene 3627); test: BSK_KF3CT_IP10: BioMAP Diversity Plus: KF3CT Assay for Interferon-gamma inducible Protein 10 (IP10) Biomarker Activity (AID 2283068); details: primary human keratinocytes with fibroblasts; actives raise or lower the signal
Summary of the method: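 Signal is secreted/surface IP-10 by ELISA in a human primary skin co-culture of keratinocytes and foreskin fibroblasts, taken 24 h post-dosing; DMSO served as negative control.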

[5] = BSK_KF3CT_SRB: Viability Assessment in the BioMAP Diversity Plus: KF3CT Assay (AID 2283069); details: primary human keratinocytes with fibroblasts
Summary of the method: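 SRB read-out at 560 nm (0.1% stain, TCA-fixed cells) gauges overt cytotoxicity in a human skin keratinocyte–fibroblast co-culture 24 h post-dosing. Signal change was fitted bidirectionally relative to DMSO control.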

[6] = read-out: Interleukin-1 alpha (IL1a), IL1A (gene 3552); test: BSK_KF3CT_IL1a: BioMAP Diversity Plus: KF3CT Assay for Interleukin-1 alpha (IL1a) Biomarker Activity (AID 2283070); details: primary human keratinocytes with fibroblasts; actives raise or lower the signal
Summary of the method: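 Primary skin co-culture (keratinocytes, foreskin fibroblasts), 24 h exposure; ELISA for IL-1a; bidirectional curve fit vs DMSO.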

[7] = read-out: TIMP metallopeptidase inhibitor 2 (TIMP2), TIMP2 (gene 7077); test: BSK_KF3CT_TIMP2: BioMAP Diversity Plus: KF3CT Assay for TIMP metallopeptidase inhibitor 2 (TIMP2) Biomarker Activity (AID 2283071); details: primary human keratinocytes with fibroblasts; actives raise or lower the signal
Summary of the method: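 TIMP-2 measured by ELISA at 24 h in human keratinocyte/fibroblast primary co-cultures exposed to chemicals. Both increases and decreases were fitted against DMSO. Parallel cultures were stained with SRB for total protein as an overt-cytotoxicity check.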

[8] = read-out: Transforming growth factor beta 1 (TGFb1), TGFB1 (gene 7040); test: BSK_KF3CT_TGFb1: BioMAP Diversity Plus: KF3CT Assay for Transforming growth factor beta 1 (TGFb1) Biomarker Activity (AID 2283072); details: primary human keratinocytes with fibroblasts; actives raise or lower the signal
Summary of the method: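 ELISA quantifies TGF-b1 at 24 h post-dose in a primary human skin co-culture of keratinocytes and fibroblasts, with gain or loss judged against DMSO. Parallel SRB total-protein staining flags overt cytotoxicity.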

[9] = read-out: Matrix Metallopeptidase 9 (MMP9), MMP9 (gene 4318); test: BSK_KF3CT_MMP9: BioMAP Diversity Plus: KF3CT Assay for Matrix Metallopeptidase 9 (MMP9) Biomarker Activity (AID 2283074); details: primary human keratinocytes with fibroblasts; actives raise or lower the signal
Summary of the method: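 ELISA read-out of MMP-9 at 24 h post-dosing in a co-culture of human skin keratinocytes and foreskin fibroblasts. Gain or loss of signal was fitted in both directions against DMSO.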

[10] = read-out: urokinase plasminogen activator (uPA), PLAU (gene 5328); test: BSK_KF3CT_uPA: BioMAP Diversity Plus: KF3CT Assay for urokinase plasminogen activator (uPA) Biomarker Activity (AID 2283075); details: primary human keratinocytes with fibroblasts; actives raise or lower the signal
Summary of the method: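 Skin co-culture (keratinocytes + foreskin fibroblasts), human primary; 24 h post-dose; uPA by ELISA; gain/loss fit vs DMSO baseline.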

[11] = read-out: CD40, CD40 (gene 958); test: BSK_LPS_CD40: BioMAP Diversity Plus: LPS Assay for CD40 Biomarker Activity (AID 2283076); details: primary human HUVEC with PBMC; actives raise or lower the signal
Summary of the method: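 HUVEC plus PBMC co-culture stimulated with LPS; CD40 quantified by ELISA 24 h after compound dosing. Fitting was bidirectional relative to DMSO. SRB staining of parallel cultures flagged overt cytotoxicity.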

[12] = read-out: E-selectin (Homo sapiens) (UniProt P16581); test: BSK_LPS_Eselectin: BioMAP Diversity Plus: LPS Assay for Eselectin Biomarker Activity (AID 2283077); details: primary human HUVEC with PBMC; actives raise or lower the signal
Summary of the method: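 Human umbilical vein endothelial cells co-cultured with PBMC under LPS stimulation; cell-surface E-selectin measured by ELISA 24 h after dosing. Change in either direction versus DMSO, with SRB total-protein staining in parallel cultures for cytotoxicity.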

[13] = read-out: Interleukin-8 (IL8), CXCL8 (gene 3576); test: BSK_LPS_IL8: BioMAP Diversity Plus: LPS Assay for Interleukin-8 (IL8) Biomarker Activity (AID 2283078); details: primary human HUVEC with PBMC; actives raise or lower the signal
Summary of the method: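 Human umbilical vein endothelial cells co-cultured with PBMC, LPS-stimulated, exposed to compound for 24 h. IL-8 quantified by ELISA; fitted in both directions against DMSO, with SRB total-protein staining of parallel cultures for cytotoxicity.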

[14] = BSK_LPS_SRB: Viability Assessment in the BioMAP Diversity Plus: LPS Assay (AID 2283079); details: primary human HUVEC with PBMC;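 also: total protein by sulforhodamine B absorbance as a cytotoxicity measure; measured one day after compound addition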
Summary of the method: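 Co-culture of human umbilical vein endothelial cells and PBMC, read 24 h after dosing. Total protein by 0.1% SRB staining after 10% TCA fixation, absorbance at 560 nm; bidirectional fit against DMSO.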

[15] = read-out: Interleukin-1 alpha (IL1a), IL1A (gene 3552); test: BSK_LPS_IL1a: BioMAP Diversity Plus: LPS Assay for Interleukin-1 alpha (IL1a) Biomarker Activity (AID 2283080); details: primary human HUVEC with PBMC; actives raise or lower the signal
Summary of the method: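 Human umbilical vein endothelial cells co-cultured with PBMC and stimulated with LPS; IL-1a measured by ELISA 24 h after dosing. Bidirectional fitting against DMSO; cytotoxicity checked by SRB staining in parallel cultures.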

[16] = read-out: Monocyte Chemoattractant Protein-1 (MCP1), CCL2 (gene 6347); test: BSK_LPS_MCP1: BioMAP Diversity Plus: LPS Assay for Monocyte Chemoattractant Protein-1 (MCP1) Biomarker Activity (AID 2283081); details: primary human HUVEC with PBMC; actives raise or lower the signal
Summary of the method: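 Human umbilical vein endothelial cells co-cultured with PBMC, LPS-stimulated; secreted MCP-1 measured by ELISA 24 h after compound addition. Bidirectional curve fitting against DMSO baseline; SRB total-protein staining in parallel cultures for cytotoxicity.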

[17] = BSK_LPS_PGE2: BioMAP Diversity Plus: LPS Assay for Prostaglandin E2 (PGE2) Biomarker Activity (AID 2283082); details: primary human HUVEC with PBMC; actives raise or lower the signal
Summary of the method: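 PGE2 release measured by ELISA in an LPS-activated co-culture of human umbilical vein endothelial cells and peripheral blood mononuclear cells, read at 24 h post-dosing. DMSO served as baseline for bidirectional curve fitting.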

[18] = read-out: Macrophage colony-stimulating factor (MCSF), CSF1 (gene 1435); test: BSK_LPS_MCSF: BioMAP Diversity Plus: LPS Assay for Macrophage colony-stimulating factor (MCSF) Biomarker Activity (AID 2283083); details: primary human HUVEC with PBMC; actives raise or lower the signal
Summary of the method: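 HUVEC–PBMC co-culture, M-CSF measured by ELISA 24 h after chemical dosing. Fitted in both directions relative to DMSO as negative control; overt cytotoxicity assessed by SRB total-protein staining in parallel cultures.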

[19] = read-out: C-C motif chemokine 2 (Homo sapiens) (UniProt P13500); test: BSK_KF3CT_MCP1: BioMAP Diversity Plus: KF3CT Assay for Monocyte Chemoattractant Protein 1 (MCP1/CCL2) Biomarker Activity (AID 2283073); details: primary human keratinocytes with fibroblasts; actives raise or lower the signal
Summary of the method: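 Human keratinocyte–foreskin fibroblast co-culture; MCP-1 measured by ELISA 24 h after dosing. Bidirectional fit vs DMSO; cytotoxicity tracked by SRB total protein in parallel cultures.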

[20] = read-out: Intercellular Adhesion Molecule 1 (ICAM1), ICAM1 (gene 3383); test: BSK_KF3CT_ICAM1: BioMAP Diversity Plus: KF3CT Assay for Intercellular Adhesion Molecule 1 (ICAM1) Biomarker Activity (AID 2283067); details: primary human keratinocytes with fibroblasts; actives raise or lower the signal
Summary of the method: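 Human keratinocyte–foreskin fibroblast co-culture was treated for 24 h. Cell-surface ICAM-1 was quantified by ELISA, fitted bidirectionally relative to DMSO. Cytotoxicity was checked in parallel cultures by SRB total-protein staining.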

Measured: AC50

E-selectin (Homo sapiens), sequence (P16581 whole entry, looked up): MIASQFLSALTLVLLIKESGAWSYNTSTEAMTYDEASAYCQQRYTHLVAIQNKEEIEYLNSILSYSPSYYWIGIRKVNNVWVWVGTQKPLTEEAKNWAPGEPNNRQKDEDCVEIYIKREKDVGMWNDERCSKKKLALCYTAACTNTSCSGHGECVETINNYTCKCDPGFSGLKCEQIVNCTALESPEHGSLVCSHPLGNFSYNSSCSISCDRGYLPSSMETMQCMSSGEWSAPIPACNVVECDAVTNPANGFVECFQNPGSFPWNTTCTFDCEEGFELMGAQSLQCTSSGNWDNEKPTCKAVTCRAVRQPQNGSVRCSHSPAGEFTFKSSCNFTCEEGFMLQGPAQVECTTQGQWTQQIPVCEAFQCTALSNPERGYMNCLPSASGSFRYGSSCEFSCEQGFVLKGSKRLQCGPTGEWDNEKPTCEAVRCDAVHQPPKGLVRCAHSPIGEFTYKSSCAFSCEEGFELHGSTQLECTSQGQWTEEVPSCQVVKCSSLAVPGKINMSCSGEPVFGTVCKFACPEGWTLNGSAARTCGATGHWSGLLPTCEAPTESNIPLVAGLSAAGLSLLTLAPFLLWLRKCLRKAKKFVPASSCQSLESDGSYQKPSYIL

O=[N+]([O-])c1ccccc1
inactive: [1] | [2] | [3] | [4] | [5] | [6] | [7] | [8] | [9] | [10] | [11] | [12] | [13] | [14] | [15] | [16] | [17] | [18]

CCOP(=S)(NC(C)C)Oc1ccccc1C(=O)OC(C)C (stereo not given)
inactive: [1] | [2] | [4] | [6] | [7] | [8] | [19] | [9] | [10] | [11] | [12] | [13] | [14] | [15] | [16] | [17] | [18]
active: [3] 257 nM

CN(C)C(=O)Cl
inactive: [1] | [2] | [3] | [20] | [4] | [6] | [7] | [8] | [19] | [9] | [10] | [11] | [12] | [13] | [14] | [15] | [16] | [17] | [18]
